The target in one assay is Albumin (Bos taurus) (UniProt P02769). The assay can be described thus: compounds binding labelled BSA control protein – biochemical, small-molecule microarray, Alexa647 label, 635/667 nm fluorescence, artefact control for SMM control protein annotation, profiling panel (AID 1118).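 Note: score merges 667 nm emission intensity and signal-to-noise per printed compound spot.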 As to conditions: BSA-A647 binding, fluorescence 635 nm, higher = more signal.
Assay [1] is described as follows: probe aXIP binding to arrayed compounds – biochemical, NeuroSMM set, 635/667 nm fluorescence, primary screen (AID 1119).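 Note: probe is the protein aXip251-270 applied at 1 µg/mL to compound-printed slides; binding of probe to printed compounds measured as 667 nm fluorescence plus signal to noise.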 As to conditions: small-molecule microarray, higher = more signal, called active from +8 up or from −8 down.
Assay [2] in a line: probe aNOTCH3 binding on compound microarray – biochemical, small-molecule microarray, 635/667 nm fluorescence, primary screen (AID 1120).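 Note: probe is a biotin-tagged antibody raised against NOTCH3 rather than NOTCH3 protein; score merges spot fluorescence near 667 nm with spot signal to noise.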 As to conditions: higher = more signal.
A short description of assay [3]: probe aNOTCH2 binding on compound microarray – biochemical, small-molecule microarray, 635/667 nm fluorescence, primary screen (AID 1121).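 Note: score merges feature fluorescence read at 667 nm with its signal to noise.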 The conditions noted are these: higher = more signal.
For assay [4], the target named is Carbonic anhydrase 2 (Homo sapiens) (UniProt P00918). As to the kind of experiment: compounds binding carbonic anhydrase 2 – biochemical, small-molecule microarray, Alexa647-labelled CAII, profiling panel (AID 1122). The conditions noted are these: CAII-A647 binding fluorescence, higher = more signal.
The nature of assay [5]: COS7 lysate on small-molecule microarray, probe aHis, 635 nm (AID 1123).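 Note: z-score combines 667nm fluorescence intensity with signal-to-noise per printed compound spot.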 The conditions noted are these: COS7 cell lysate, fluorescence, higher = more signal.
Assay [6] can be described thus: probe aLAP1 signal on lysate-treated microarray – cell lysate, small-molecule microarray, COS7 lysate, primary screen (AID 1124).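 Note: lysate comes from COS7 cells expressing LAP1 and is applied at 0.3 µg/mL; score merges spot fluorescence near 667 nm with signal-to-noise over triplicate slides.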 As to conditions: probe aLAP1, fluorescence, higher = more signal.
The subject of another assay is Sam68 (KHDRBS1). As to the kind of experiment: compounds binding KHDRBS1 protein – biochemical, small-molecule microarray, 635 nm fluorescence, primary screen (AID 1125).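 Note: score merges 667 nm channel intensity with signal to noise over triplicate slides.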 The conditions noted are these: higher = more signal.
The test system of assay [7] is Chordin-like protein 2 (CHRDL2). As to the kind of experiment: compounds binding chordin-like 2 – biochemical, small-molecule microarray, 635 nm fluorescence, primary screen (AID 1126).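 Note: printed compound slides probed with Chrdl2 protein at 4 µg/mL for 1 h at 4 C; score merges 667 nm emission intensity with signal to noise over three replicate slides.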 The conditions noted are these: fluorescence 635 nm, higher = more signal.
Assay [8] concerns the target Concanavalin-A (Canavalia ensiformis) (UniProt P02866). As to the kind of experiment: compounds binding concanavalin A lectin – biochemical, small-molecule microarray, Alexa647 label, 635 nm, artefact control for SMM control protein annotation, primary screen (AID 1127).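 Note: z combines 667 nm emission intensity with signal-to-noise across three replicate slides.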 As to conditions: ConA-A647 binding fluorescence, higher = more signal.
A short description of assay [9]: compounds binding Alexa647 anti-His antibody – biochemical, small-molecule microarray, 635 nm fluorescence, artefact control for SMM control protein annotation, primary screen (AID 1128).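 Note: score merges feature fluorescence with signal-to-noise for each printed compound spot.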 The conditions noted are these: higher = more signal.
Assay [10] relates to Human papillomavirus type 1a E7 protein (residues 1-88). The assay can be described thus: HPV1a E7 small-molecule binders, primary screen, biochemical, small-molecule microarray, residues 1-88, 635 nm (AID 1129). As to conditions: small-molecule microarray binding, fluorescence 635 nm; higher = more signal.
Assay [11] has as its target Focal adhesion kinase 1 (Homo sapiens) (UniProt Q05397). As to the kind of experiment: PTK2 protein binding on printed compound slides – biochemical, small-molecule microarray, 635/667 nm fluorescence, BSA, DTT, primary screen (AID 1130).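 Note: composite of spot emission at 667 nm and signal to noise over triplicate slides.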 As to conditions: 635 nm fluorescence, higher = more signal.
Assay [12] concerns Fibrinogen (Alexa647-labelled). The assay can be described thus: Alexa647-fibrinogen binding to printed small molecules – biochemical, small-molecule microarray, 635/667 nm fluorescence, artefact control for SMM control-protein annotation, profiling panel (AID 1131).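 Note: z-score merges 667 nm fluorescence with per-spot signal-to-noise over triplicate slides.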 As to conditions: fibrinogen-A647 binding fluorescence, higher = more signal.
Assay [13] has as its target Follistatin (Homo sapiens) (UniProt P19883). The assay can be described thus: FST protein binding to printed compounds – biochemical, small-molecule microarray, 635/667 nm fluorescence, primary screen (AID 1132). The conditions noted are these: 635 nm fluorescence, higher = more signal.
Assay [14] addresses Fibroblast growth factor 2 (Homo sapiens) (UniProt P09038). As to the kind of experiment: basic fibroblast growth factor binding to printed compounds – biochemical, small-molecule microarray, 635/667 nm fluorescence, primary screen (AID 1133). The conditions noted are these: FGF2, fluorescence 635/667, higher = more signal.
A short description of assay [15]: JC-1 mitochondrial potential readout, lung cancer cells – cell-based, A549, JC-1 fluorescence, basal, 24 h, 100 nL, profiling panel (AID 1138).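 Note: A549 lung adenocarcinoma cells under basal conditions with no added stimulus; test concentration not given here.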 As to conditions: higher = more signal.
For a further assay, the system named is Lefty1. As to the kind of experiment: Lefty1 protein binding to printed compounds – biochemical, small-molecule microarray, 635/667 nm fluorescence, primary screen (AID 1139). The conditions noted are these: fluorescence 635/667, higher = more signal.
Assay [16] relates to wheat germ agglutinin (Triticum aestivum), Alexa647-labelled. The assay can be described thus: Alexa647-WGA lectin binding to printed small molecules – biochemical, small-molecule microarray, 635/667 nm fluorescence, artefact control for SMM control-protein annotation, profiling panel (AID 1140).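 Note: score merges 667 nm feature emission with signal to noise over triplicate slides.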 The conditions noted are these: WGA-A647 binding, 635 nm fluorescence, higher = more signal.

For assay [17], the target named is Luciferin 4-monooxygenase (Photinus pyralis) (UniProt P08659). The assay can be described thus: inhibition of purified Photinus pyralis luciferase – biochemical, luminescence, purified enzyme, 2006 set, primary screen (AID 1141).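 Note: cell-free assay with purified firefly luciferase at 100 ng per well in PBS; test concentration not given here.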 As to conditions: purified firefly luciferase, SteadyGlo luminescence, 30 min; higher = more signal, called active from +8 up or from −8 down.

The values that follow come from PubChem BioAssay.

The structures appear in SMILES notation. The source made the active and inactive calls.

Sequence of Concanavalin-A (Canavalia ensiformis) (P02866 whole entry, looked up): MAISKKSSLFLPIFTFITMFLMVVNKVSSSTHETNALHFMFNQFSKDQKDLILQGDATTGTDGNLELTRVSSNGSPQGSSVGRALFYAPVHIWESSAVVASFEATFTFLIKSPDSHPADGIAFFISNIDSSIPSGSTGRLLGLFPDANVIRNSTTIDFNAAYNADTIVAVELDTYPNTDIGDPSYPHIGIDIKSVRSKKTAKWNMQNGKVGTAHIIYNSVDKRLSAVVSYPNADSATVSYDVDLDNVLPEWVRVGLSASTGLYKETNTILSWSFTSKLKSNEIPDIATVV
Sequence of Follistatin (Homo sapiens) (P19883 whole entry, looked up): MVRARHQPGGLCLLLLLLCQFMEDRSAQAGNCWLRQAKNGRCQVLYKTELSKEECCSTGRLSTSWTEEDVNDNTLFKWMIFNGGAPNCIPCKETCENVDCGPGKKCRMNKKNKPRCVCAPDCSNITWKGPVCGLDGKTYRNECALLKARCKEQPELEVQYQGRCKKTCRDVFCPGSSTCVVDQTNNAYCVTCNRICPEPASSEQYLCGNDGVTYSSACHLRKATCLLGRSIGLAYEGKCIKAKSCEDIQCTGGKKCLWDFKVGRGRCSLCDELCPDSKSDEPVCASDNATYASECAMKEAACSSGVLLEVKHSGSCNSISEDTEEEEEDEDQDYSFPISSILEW
Sequence of Focal adhesion kinase 1 (Homo sapiens) (Q05397 whole entry, looked up): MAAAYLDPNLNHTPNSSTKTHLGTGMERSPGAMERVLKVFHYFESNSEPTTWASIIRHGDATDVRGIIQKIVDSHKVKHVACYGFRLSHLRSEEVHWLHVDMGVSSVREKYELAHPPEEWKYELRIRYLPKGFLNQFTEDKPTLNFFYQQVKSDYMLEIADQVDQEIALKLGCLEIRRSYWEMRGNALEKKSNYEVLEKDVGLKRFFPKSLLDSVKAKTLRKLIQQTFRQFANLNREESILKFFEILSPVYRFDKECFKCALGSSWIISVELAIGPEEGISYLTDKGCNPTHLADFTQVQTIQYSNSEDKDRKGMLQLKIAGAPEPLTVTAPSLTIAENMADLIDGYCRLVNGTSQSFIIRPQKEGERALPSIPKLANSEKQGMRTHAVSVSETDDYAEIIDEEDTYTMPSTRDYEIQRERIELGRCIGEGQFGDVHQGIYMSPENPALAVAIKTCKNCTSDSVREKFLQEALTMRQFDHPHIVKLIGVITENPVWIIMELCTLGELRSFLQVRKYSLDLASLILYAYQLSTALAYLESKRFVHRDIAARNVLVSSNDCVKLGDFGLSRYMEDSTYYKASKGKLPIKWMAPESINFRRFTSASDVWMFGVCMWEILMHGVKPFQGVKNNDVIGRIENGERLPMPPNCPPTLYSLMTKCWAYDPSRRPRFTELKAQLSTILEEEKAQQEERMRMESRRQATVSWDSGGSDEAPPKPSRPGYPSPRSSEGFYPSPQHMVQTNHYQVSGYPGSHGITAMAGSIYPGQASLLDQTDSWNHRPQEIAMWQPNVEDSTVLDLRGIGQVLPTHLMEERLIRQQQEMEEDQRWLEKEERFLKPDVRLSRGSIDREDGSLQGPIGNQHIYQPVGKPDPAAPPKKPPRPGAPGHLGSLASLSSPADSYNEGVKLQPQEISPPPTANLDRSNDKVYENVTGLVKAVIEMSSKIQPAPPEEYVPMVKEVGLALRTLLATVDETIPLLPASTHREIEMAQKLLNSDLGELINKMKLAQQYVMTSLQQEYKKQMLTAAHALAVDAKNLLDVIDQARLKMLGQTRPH
Sequence of Fibroblast growth factor 2 (Homo sapiens) (P09038 whole entry, looked up): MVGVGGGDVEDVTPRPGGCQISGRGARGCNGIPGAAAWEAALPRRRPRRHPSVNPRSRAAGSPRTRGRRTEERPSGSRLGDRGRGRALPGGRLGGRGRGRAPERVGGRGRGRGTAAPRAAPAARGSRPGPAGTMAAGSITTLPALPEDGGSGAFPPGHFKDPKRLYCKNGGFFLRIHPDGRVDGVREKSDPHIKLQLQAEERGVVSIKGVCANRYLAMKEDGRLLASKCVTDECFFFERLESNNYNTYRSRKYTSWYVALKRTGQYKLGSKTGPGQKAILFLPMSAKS
Sequence of Luciferin 4-monooxygenase (Photinus pyralis) (P08659 whole entry, looked up): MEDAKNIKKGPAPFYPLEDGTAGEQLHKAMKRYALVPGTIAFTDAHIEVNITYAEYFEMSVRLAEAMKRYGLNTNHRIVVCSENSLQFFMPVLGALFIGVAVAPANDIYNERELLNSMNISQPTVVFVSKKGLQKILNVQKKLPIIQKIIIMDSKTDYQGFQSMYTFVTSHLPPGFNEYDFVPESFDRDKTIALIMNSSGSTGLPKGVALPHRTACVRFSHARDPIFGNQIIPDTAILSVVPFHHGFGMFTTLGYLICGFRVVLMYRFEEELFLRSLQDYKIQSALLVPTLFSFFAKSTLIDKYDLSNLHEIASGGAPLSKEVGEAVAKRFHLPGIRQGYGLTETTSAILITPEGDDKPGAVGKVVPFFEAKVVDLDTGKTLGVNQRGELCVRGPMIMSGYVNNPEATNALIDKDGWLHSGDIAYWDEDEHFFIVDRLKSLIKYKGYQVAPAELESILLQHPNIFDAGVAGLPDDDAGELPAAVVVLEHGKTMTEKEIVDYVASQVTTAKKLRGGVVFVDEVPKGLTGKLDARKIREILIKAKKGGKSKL
Sequence of Albumin (Bos taurus) (P02769 whole entry, looked up): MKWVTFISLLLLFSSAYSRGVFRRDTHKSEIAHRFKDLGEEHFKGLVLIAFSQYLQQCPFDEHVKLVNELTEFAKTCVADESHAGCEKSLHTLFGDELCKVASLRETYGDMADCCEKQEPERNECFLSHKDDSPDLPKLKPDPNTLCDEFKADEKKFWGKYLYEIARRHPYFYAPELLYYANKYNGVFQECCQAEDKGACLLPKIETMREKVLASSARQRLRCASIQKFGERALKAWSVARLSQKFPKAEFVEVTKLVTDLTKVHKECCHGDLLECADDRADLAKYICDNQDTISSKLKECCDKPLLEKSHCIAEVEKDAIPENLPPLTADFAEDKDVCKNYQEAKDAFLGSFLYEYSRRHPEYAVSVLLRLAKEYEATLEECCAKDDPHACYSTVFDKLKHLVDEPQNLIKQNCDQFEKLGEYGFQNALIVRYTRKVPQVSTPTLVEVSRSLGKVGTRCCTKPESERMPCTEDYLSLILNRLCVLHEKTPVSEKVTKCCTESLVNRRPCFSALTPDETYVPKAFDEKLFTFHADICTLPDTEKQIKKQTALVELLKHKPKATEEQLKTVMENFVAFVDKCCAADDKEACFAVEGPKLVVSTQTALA

Consider `CCCCc1nc2c(c3c1C[C@H](C)OC3)CN(CCC(C)C)CC2`, for which the composite z-score in the assay with Albumin (Bos taurus) was 0.627; in assay [2], -0.0343; in [3], -0.16; in assay [4], 0.221; in [5], 1.68; in [6], 0.44. For the same compound, the composite z-score came out at 1.31 in the assay on Sam68 (KHDRBS1); 0.388 in assay [7]; 0.934 in assay [8]; 0.965 in assay [9]; 1.13 in assay [10]; 0.0171 in [11]. In addition, the composite z-score was 0.928 in assay [12]; 0.818 in assay [13]; 0.732 in [14]; 1.17 in the assay on Lefty1; 0.399 in assay [16]. Besides, the composite Z-score in [1] was -0.214 (inactive). Further, the z-score in assay [15] was 1.8; in assay [17], -0.438 (inactive).
For the compound `COC(=O)CC=C[C@@H](C)[C@H](OC)c1ccccc1Br`, the composite z-score was -0.335 with Albumin (Bos taurus); 0.0985 in assay [2]; -0.0684 in assay [3]; -0.0896 in assay [4]; -0.453 in assay [5]; 0.1 in [6]. The composite z-score in the assay with Sam68 (KHDRBS1) was -0.0689; in [7] it was 0.508; in assay [8], -0.24; in assay [9], -0.457; in assay [10], 0.0434; in assay [11], -0.0378. Besides, the composite z-score is -0.47 in [12]; 0.209 in assay [13]; 0.182 in assay [14]; 0.0835 with Lefty1; -0.602 in assay [16]. Also, the composite Z-score in assay [1] is 0.0948 (inactive). Also, the z-score in assay [15] was 0.688; in assay [17], -0.384 (inactive).
On to `COC(=O)C1(C)C=C2C(=C(c3ccccc3)C(=O)C2C)CN1` (stereo not given), for which the composite z-score with Albumin (Bos taurus) is 0.226; in assay [2], -0.128; in assay [3] it was 0.0633; in [4] it was 0.479; in [5], 0.895; in [6], -0.368. The composite z-score in the assay with Sam68 (KHDRBS1) was -0.999; in assay [7], -0.368; in [8], -1.06; in [9], 1.57; in assay [10] it was 0.0147; in [11], 0.0183. In addition, the composite z-score in assay [12] was 0.494; in assay [13] it was -0.882; in assay [14], -0.253; in the assay with Lefty1, -1.5; in assay [16], 0.264. In addition, in assay [1], the composite Z-score was -0.107 (inactive). In addition, the z-score in assay [15] is -0.353; in assay [17], 1.89 (inactive).
On to `CC(C)(C)OC(=O)CC[C@]1(C(=O)NCc2ccccc2)N=C(c2ccc(OCCCO)cc2)O[C@H]1c1ccccc1`, for which the composite z-score with Albumin (Bos taurus) was found to be 0.912; in assay [2], 0.61; in [3], 0.0216; in assay [4], 0.735; in [5], 3.07; in [6] it was 0.378. Moreover, the composite z-score in the assay with Sam68 (KHDRBS1) was 1.3; in assay [7], -0.672; in [8] it was 1.11; in assay [9], 1.99; in assay [10] it was 1.26; in [11], 1.36. The composite z-score in [12] is 0.983; in assay [13], 0.362; in [14], 0.487; in the assay with Lefty1, -0.326; in assay [16] it was 0.732. Also, in assay [1], the composite Z-score is -0.0089 (inactive). Besides, the z-score in [15] is 0.949; in assay [17], 0.172 (inactive).
For the compound `O=C1C[C@]2(c3ccc([N+](=O)[O-])cc3)C(=O)N(CCN3CCOCC3)c3cc(CO)ccc3[C@H]2N1CC12CC3CC(CC(C3)C1)C2`, the composite z-score with Albumin (Bos taurus) was 0.89; in [2], -0.185; in assay [3] it was -0.174; in [4], 0.185; in [5], 0.253; in assay [6], 0.713. In addition, the composite z-score was -0.631 in the assay with Sam68 (KHDRBS1); -1.03 in [7]; -0.163 in assay [8]; -0.585 in [9]; 0.275 in [10]; 0.0816 in [11]. In addition, the composite z-score in assay [12] was -0.724; in assay [13], -0.377; in [14], -1.54; with Lefty1 it was -0.424; in assay [16], 0.551. In [1], the composite Z-score was 0.83 (inactive). Besides, the values for the z-score in [15] and in assay [17] were -0.869 and 0.959 (inactive), respectively.
Regarding `CO[C@@H]1COC(=O)CC=C[C@@H](C)[C@H](OC)COC(=O)[C@H](COCc2ccccc2)NC(=O)CC=C[C@H]1C`, the composite z-score was -1.39 with Albumin (Bos taurus); -0.0584 in assay [2]; -0.197 in [3]; -0.654 in assay [4]; -0.925 in assay [5]; -0.23 in assay [6]. Besides, the composite z-score with Sam68 (KHDRBS1) was -0.978; in assay [7] it was 1.22; in assay [8] it was -3.99; in [9], -1.36; in assay [10] it was -2.53; in assay [11], -0.843. Moreover, the composite z-score in assay [12] is -1.21; in assay [13], 1.43; in assay [14], 0.513; in the assay with Lefty1, 1.12; in [16] it was -1.13. Besides, the composite Z-score in assay [1] is 0.0898 (inactive). In addition, the z-score in assay [15] is -0.169; in assay [17], 0.518 (inactive).
